Laboratory results as given in the supplement of paper PMC6411743.
± gives the standard deviation of the averaged measurements. Targets with the largest changes are over-represented here; the source holds about 5,400 in all.

Compound: Nc1nc2c(ncn2[C@@H]2O[C@H](COP(=O)(O)OP(=O)(O)OP(=O)(O)O)[C@@H](O)[C@H]2O)c(=O)[nH]1 [guanosine triphosphate]
Assay: NP40-soluble protein abundance relative to vehicle (solubility fold change) (ratio); higher = more soluble protein in presence of GTP
In short: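 Crude Jurkat lysate, prepared by Dounce homogenisation, was exposed to eight concentrations from 0.1 to 10 mM for 10 min at room temperature and then 3 min at 37 °C. Solubilisation used 0.8% NP40 with benzonase for 60 min at 4 °C, followed by ultracentrifugation and TMT labelling of the supernatant for LC-MS/MS. After vsn normalisation of intensities, each value is the fold change against the detergent-processed vehicle within each replicate, across three independent experiments.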

Sequence of UniProt Q6UB99 (Q6UB99 whole entry): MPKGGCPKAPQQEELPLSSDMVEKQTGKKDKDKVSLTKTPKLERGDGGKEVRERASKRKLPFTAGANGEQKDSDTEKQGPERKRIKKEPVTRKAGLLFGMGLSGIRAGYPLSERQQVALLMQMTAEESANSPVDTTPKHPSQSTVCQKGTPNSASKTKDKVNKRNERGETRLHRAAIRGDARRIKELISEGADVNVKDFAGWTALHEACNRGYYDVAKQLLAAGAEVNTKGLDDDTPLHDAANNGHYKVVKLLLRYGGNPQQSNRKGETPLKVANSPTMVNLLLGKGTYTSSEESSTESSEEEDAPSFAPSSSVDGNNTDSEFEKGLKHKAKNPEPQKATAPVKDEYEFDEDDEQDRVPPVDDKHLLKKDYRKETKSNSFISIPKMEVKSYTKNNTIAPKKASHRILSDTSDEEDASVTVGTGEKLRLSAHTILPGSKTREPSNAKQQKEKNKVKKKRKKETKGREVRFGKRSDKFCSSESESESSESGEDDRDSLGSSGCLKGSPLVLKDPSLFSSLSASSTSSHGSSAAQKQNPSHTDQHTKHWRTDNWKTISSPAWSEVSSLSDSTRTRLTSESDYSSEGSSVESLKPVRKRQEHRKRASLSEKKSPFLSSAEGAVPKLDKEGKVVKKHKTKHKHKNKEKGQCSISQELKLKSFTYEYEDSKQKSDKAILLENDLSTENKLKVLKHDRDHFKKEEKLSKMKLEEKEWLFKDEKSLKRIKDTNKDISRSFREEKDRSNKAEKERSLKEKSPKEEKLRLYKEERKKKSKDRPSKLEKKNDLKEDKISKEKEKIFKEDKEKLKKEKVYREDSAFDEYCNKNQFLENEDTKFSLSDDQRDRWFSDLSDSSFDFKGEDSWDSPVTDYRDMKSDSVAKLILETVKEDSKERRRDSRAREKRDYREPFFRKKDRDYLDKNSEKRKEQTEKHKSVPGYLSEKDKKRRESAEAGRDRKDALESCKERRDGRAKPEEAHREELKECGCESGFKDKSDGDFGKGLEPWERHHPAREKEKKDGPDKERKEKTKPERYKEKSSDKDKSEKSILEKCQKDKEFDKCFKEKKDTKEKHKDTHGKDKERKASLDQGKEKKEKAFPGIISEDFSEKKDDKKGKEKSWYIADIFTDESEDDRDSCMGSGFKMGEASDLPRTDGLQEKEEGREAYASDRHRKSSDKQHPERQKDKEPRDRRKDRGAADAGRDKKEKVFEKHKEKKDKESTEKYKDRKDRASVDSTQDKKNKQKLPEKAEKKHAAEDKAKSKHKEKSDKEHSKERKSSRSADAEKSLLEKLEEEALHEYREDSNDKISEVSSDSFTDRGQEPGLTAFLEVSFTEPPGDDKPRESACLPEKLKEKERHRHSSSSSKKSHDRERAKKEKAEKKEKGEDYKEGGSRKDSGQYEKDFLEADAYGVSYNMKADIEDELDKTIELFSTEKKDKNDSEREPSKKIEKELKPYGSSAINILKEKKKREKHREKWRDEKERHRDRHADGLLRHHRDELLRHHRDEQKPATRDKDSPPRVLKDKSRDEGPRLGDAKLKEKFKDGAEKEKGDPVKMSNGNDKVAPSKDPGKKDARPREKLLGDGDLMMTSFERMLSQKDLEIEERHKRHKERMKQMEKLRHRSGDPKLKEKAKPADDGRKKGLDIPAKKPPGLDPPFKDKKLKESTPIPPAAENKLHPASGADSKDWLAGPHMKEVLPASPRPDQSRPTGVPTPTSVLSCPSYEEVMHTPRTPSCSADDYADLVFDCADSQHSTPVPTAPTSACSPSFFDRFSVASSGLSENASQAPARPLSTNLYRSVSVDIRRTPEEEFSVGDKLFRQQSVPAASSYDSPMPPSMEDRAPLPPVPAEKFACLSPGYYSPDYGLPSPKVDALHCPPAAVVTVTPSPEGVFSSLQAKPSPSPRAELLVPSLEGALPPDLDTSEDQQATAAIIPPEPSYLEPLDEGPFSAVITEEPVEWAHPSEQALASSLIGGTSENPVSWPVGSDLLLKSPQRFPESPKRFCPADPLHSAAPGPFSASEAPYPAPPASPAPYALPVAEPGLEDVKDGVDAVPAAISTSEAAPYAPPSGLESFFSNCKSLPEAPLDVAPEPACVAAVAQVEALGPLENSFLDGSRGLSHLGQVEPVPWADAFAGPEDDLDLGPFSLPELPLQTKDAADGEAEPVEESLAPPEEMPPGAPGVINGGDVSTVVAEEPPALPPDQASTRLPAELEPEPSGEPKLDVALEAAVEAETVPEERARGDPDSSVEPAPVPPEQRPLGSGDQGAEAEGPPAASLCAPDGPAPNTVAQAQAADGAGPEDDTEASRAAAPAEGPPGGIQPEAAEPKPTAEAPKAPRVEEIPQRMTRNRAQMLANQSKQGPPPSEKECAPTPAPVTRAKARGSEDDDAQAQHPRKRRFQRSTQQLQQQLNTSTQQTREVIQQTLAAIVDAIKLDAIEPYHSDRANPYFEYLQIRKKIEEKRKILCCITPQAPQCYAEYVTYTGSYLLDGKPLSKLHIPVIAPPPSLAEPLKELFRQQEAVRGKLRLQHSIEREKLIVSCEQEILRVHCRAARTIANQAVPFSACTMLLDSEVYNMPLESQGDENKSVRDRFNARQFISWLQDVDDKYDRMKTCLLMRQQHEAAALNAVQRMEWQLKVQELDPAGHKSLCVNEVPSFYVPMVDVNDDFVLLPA
Sequence of UniProt P55072 (P55072 whole entry, looked up): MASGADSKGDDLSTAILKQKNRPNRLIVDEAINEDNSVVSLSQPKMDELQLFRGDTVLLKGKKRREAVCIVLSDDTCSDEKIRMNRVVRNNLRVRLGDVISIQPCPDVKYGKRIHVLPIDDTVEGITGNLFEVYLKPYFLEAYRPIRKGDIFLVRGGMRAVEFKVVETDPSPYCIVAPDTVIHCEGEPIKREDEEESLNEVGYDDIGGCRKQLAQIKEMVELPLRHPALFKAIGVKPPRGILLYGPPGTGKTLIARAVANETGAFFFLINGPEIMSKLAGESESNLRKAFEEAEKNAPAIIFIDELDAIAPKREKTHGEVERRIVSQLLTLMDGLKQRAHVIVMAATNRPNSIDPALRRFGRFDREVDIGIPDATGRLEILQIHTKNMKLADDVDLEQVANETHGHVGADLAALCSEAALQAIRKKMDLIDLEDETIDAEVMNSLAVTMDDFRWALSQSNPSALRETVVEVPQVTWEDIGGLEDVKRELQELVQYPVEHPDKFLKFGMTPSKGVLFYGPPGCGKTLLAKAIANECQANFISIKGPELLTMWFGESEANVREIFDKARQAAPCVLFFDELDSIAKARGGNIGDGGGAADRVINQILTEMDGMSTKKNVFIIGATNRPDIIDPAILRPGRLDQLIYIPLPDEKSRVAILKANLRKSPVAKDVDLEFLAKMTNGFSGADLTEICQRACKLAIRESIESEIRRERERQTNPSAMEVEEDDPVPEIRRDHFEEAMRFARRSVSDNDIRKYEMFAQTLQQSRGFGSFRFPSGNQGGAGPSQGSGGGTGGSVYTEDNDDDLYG
Sequence of UniProt P80217 (P80217 whole entry): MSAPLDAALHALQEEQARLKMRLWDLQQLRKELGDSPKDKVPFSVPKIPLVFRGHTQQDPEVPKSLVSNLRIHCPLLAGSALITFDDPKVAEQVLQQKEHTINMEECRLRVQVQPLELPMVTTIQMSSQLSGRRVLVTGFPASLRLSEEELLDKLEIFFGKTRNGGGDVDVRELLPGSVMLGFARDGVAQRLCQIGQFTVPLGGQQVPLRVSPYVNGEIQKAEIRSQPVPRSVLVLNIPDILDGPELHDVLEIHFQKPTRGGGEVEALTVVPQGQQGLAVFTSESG
Sequence of UniProt Q8WUQ7 (Q8WUQ7 whole entry): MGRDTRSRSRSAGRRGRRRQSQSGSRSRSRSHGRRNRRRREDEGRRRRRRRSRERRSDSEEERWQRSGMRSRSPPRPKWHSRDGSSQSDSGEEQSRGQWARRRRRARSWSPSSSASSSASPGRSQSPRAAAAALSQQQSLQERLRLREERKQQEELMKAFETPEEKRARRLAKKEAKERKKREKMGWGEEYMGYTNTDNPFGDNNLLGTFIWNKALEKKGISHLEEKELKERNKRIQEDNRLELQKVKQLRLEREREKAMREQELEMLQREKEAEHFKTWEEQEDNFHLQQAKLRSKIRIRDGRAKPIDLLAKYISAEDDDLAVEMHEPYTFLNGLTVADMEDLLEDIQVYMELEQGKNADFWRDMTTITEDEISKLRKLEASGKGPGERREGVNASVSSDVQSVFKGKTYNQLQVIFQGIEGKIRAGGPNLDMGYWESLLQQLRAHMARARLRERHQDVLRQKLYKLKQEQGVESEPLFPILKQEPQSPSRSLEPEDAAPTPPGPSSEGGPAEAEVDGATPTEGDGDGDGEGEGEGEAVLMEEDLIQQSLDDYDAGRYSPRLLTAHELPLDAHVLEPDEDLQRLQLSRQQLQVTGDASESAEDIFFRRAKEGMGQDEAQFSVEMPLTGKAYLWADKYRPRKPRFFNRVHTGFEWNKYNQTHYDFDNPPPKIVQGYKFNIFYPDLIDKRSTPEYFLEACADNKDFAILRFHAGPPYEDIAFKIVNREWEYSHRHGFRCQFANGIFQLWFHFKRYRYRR
Sequence of UniProt Q9UKM9 (Q9UKM9 whole entry, one chain of several): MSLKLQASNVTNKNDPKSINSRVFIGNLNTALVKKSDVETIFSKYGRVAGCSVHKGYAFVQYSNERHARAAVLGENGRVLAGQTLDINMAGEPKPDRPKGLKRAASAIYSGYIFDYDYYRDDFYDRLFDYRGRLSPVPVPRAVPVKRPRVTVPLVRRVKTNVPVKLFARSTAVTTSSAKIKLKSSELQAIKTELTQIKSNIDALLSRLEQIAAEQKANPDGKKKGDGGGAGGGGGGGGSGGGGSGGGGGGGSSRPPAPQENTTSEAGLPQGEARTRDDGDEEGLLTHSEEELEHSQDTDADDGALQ
Sequence of UniProt Q6I9Y2 (Q6I9Y2 whole entry): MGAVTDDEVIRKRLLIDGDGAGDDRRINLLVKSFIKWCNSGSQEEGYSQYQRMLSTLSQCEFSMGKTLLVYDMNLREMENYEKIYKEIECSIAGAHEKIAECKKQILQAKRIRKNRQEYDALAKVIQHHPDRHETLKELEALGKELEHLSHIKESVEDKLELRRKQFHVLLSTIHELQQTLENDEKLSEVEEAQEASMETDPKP

Target	NP40-soluble protein abundance (concentration: 0.1mM)	NP40-soluble protein abundance (concentration: 0.5mM)	NP40-soluble protein abundance (concentration: 1mM)	NP40-soluble protein abundance (concentration: 2mM)	NP40-soluble protein abundance (concentration: 4mM)	NP40-soluble protein abundance (concentration: 6mM)	NP40-soluble protein abundance (concentration: 8mM)	NP40-soluble protein abundance (concentration: 10mM)
Q5QPL9|Q9UKM9-2|Q9UKM9 (UniProt Q9UKM9)	0.927 ± 0.04	1 ± 0.025	1.07 ± 0.14	1.07 ± 0.2	1.07 ± 0.28	1.05 ± 0.25	1.01 ± 0.24	0.949 ± 0.23
UniProt Q8N2K0|Q8N2K0-2	1.09 ± 0.011	1.04 ± 0.051	1.01 ± 0.017	1.017 ± 0.0025	1.03 ± 0.015	1.01 ± 0.023	0.997 ± 0.031	0.976 ± 0.034
DDX51 (UniProt Q8N8A6)	1.07 ± 0.15	1.11 ± 0.05	1.2 ± 0.08	1.35 ± 0.09	1.64 ± 0.085	1.86 ± 0.21	2.05 ± 0.24	2.1 ± 0.15
UniProt P61981	0.845 ± 0.11	0.811 ± 0.067	1.01 ± 0.14	0.987 ± 0.076	0.942 ± 0.075	0.968 ± 0.12	0.912 ± 0.15	1.05 ± 0.16
PPP2R5A (UniProt Q15172)	1.04 ± 0.063	0.993 ± 0.046	0.939 ± 0.011	0.9 ± 0.033	0.877 ± 0.048	0.864 ± 0.04	0.862 ± 0.097	0.848 ± 0.055
SMC5 (UniProt Q8IY18)	1.026 ± 0.0089	1.06 ± 0.036	1.03 ± 0.025	1.02 ± 0.03	1.009 ± 0.0054	1.04 ± 0.019	1.05 ± 0.031	1.03 ± 0.021
UniProt Q86V48|Q86V48-2|Q86V48-3	0.953 ± 0.056	0.967 ± 0.042	1.01 ± 0.051	0.99 ± 0.097	1.03 ± 0.088	1.08 ± 0.081	1.17 ± 0.1	1.2 ± 0.11
UniProt P55072	0.982 ± 0.03	1.05 ± 0.064	0.999 ± 0.073	1.02 ± 0.12	1.03 ± 0.11	1.03 ± 0.14	1 ± 0.1	1 ± 0.11
UniProt Q13428|Q13428-3|Q13428-4|Q13428-7	0.975 ± 0.096	1.01 ± 0.085	1.09 ± 0.12	1.09 ± 0.15	1.11 ± 0.16	1.13 ± 0.14	1.17 ± 0.17	1.23 ± 0.23
UniProt P80217|P80217-2	0.97 ± 0.043	1.01 ± 0.063	0.926 ± 0.044	0.902 ± 0.076	0.877 ± 0.059	0.911 ± 0.067	0.934 ± 0.052	0.938 ± 0.051
MTM1 (UniProt Q13496)	1.01 ± 0.078	1.08 ± 0.088	0.961 ± 0.043	0.99 ± 0.076	0.933 ± 0.093	0.962 ± 0.093	0.93 ± 0.057	0.891 ± 0.087
ANKRD11 (UniProt Q6UB99)	1.01 ± 0.024	1.01 ± 0.092	1.1 ± 0.027	1.1 ± 0.06	1.1 ± 0.041	1.08 ± 0.042	1.18 ± 0.073	1.17 ± 0.073
EIF3I (UniProt Q13347)	1.02 ± 0.04	1.03 ± 0.091	0.993 ± 0.089	1.04 ± 0.15	1.13 ± 0.19	1.26 ± 0.26	1.32 ± 0.23	1.4 ± 0.29
UniProt Q7Z3B4|Q7Z3B4-3	1.02 ± 0.051	1 ± 0.021	1 ± 0.038	1.01 ± 0.032	1.06 ± 0.062	1.07 ± 0.065	1.12 ± 0.055	1.18 ± 0.092
UniProt P60228	1.09 ± 0.046	1.08 ± 0.061	1.05 ± 0.098	1.14 ± 0.17	1.32 ± 0.27	1.44 ± 0.33	1.58 ± 0.3	1.75 ± 0.38
HNRNPA0 (UniProt Q13151)	0.975 ± 0.038	1 ± 0.024	1 ± 0.038	0.989 ± 0.05	0.967 ± 0.035	1 ± 0.046	1.01 ± 0.052	0.986 ± 0.058
UniProt Q8WUQ7|Q8WUQ7-2	0.975 ± 0.11	1.02 ± 0.12	0.967 ± 0.13	1.02 ± 0.14	1.09 ± 0.13	1.12 ± 0.095	1.12 ± 0.03	1.19 ± 0.11
Q5STZ8|Q8NE71 (UniProt Q8NE71)	1.03 ± 0.023	1.02 ± 0.019	0.96 ± 0.053	0.987 ± 0.043	0.993 ± 0.06	0.997 ± 0.046	0.994 ± 0.066	0.984 ± 0.092
EDC4 (UniProt Q6P2E9)	0.984 ± 0.029	1 ± 0.037	1.01 ± 0.045	1.01 ± 0.029	1.01 ± 0.039	1.02 ± 0.032	1.02 ± 0.057	1.04 ± 0.046
UniProt Q8N3X1|Q8N3X1-2	1.05 ± 0.043	1.01 ± 0.076	1.09 ± 0.022	1.27 ± 0.017	1.39 ± 0.024	1.64 ± 0.031	1.77 ± 0.15	2.04 ± 0.24
UniProt Q04656|Q04656-2|Q04656-3|Q04656-5	1.01 ± 0.13	1.01 ± 0.059	0.971 ± 0.096	1.01 ± 0.079	0.951 ± 0.052	1.02 ± 0.015	0.972 ± 0.11	0.924 ± 0.087
THOC7 (UniProt Q6I9Y2)	0.999 ± 0.13	1.15 ± 0.095	1.6 ± 0.23	1.92 ± 0.32	2.31 ± 0.58	2.51 ± 0.63	2.43 ± 0.56	2.78 ± 0.98
DDX1 (UniProt Q92499)	1.02 ± 0.024	1.02 ± 0.066	0.941 ± 0.027	0.971 ± 0.072	0.997 ± 0.059	0.993 ± 0.063	0.971 ± 0.013	0.961 ± 0.038
UniProt Q10567|Q10567-2|Q10567-3	0.918 ± 0.056	0.927 ± 0.032	0.956 ± 0.054	0.943 ± 0.044	0.954 ± 0.04	0.919 ± 0.051	0.921 ± 0.05	0.924 ± 0.054
THOC2 (UniProt Q8NI27)	1.14 ± 0.054	1.33 ± 0.14	1.39 ± 0.15	1.72 ± 0.29	2.05 ± 0.4	2.18 ± 0.51	2.23 ± 0.54	2.16 ± 0.48
UniProt Q8WXA9-2	1.02 ± 0.067	1.11 ± 0.044	1.14 ± 0.077	1.12 ± 0.082	1.15 ± 0.067	1.11 ± 0.07	1.18 ± 0.035	1.18 ± 0.1
UniProt Q15424|Q15424-3|Q15424-4	0.958 ± 0.048	0.938 ± 0.052	1.04 ± 0.039	1.09 ± 0.081	1.19 ± 0.066	1.25 ± 0.041	1.38 ± 0.083	1.44 ± 0.083
UniProt Q5SRE5|Q5SRE5-2	1.17 ± 0.11	1.13 ± 0.051	1.03 ± 0.13	1.01 ± 0.13	1.13 ± 0.024	1.11 ± 0.088	1.03 ± 0.029	1.08 ± 0.046
UniProt P78563|P78563-2|P78563-3|P78563-4|P78563-5|P78563-6	1.05 ± 0.12	1.03 ± 0.13	1.007 ± 0.0033	1.07 ± 0.053	1.11 ± 0.044	1.16 ± 0.062	1.15 ± 0.031	1.16 ± 0.1
TBL3 (UniProt Q12788)	1.18 ± 0.1	1.16 ± 0.14	1.11 ± 0.058	1.36 ± 0.15	1.59 ± 0.19	1.65 ± 0.17	1.72 ± 0.21	1.7 ± 0.26
